# In the library only some 3.3% were active in any assay of this set; here they are far more common.
# esBAF inh: SWI/SNF esBAF complex inhibition | mouse ES cells, Bmi1-luciferase knock-in reporter, 24 h; 100% = twice the neutral-well signal | reporter increase, % at 12.5 µM | actives 2% (n = 350,000) | AID 602393; in the data active = activation above about 40%;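 also: 0% = median of the plate's neutral control wells and 100% = double that signal; a rise in the Bmi1 reporter signal indicates esBAF inhibition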
# MITF act: MITF TRPM1 promoter activation in melanoma cells | SK-MEL-5 TRPM1-promoter luciferase, 24 h; % of positive control, neutral wells = 0 | activation, % at 12.5 µM | actives 0.75% (n = 300,000) | AID 588334;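 active = mean activation of at least 80% with every replicate also reaching 80%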;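 also: 0% = neutral control wells and 100% = parthenolide positive control wells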
# GAA850 FXN act: increases GAA850 frataxin promoter reporter activity; HEK293 lucGAA850 FXN promoter luciferase reporter, 24 h; percent of 10 µM SAHA response; activation, % at 6 µM; actives 0.56% (n = 360,000); AID 540364;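 active = activation above the average of all compounds screened plus 3 SD, cutoff fixed separately per campaign, cut at about 7.5% in these data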;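 also: 0% = DMSO wells and 100% = 10 µM SAHA wells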
# Statin myotox sup: protects C2C12 myotubes from simvastatin toxicity | ATP luminescence, 48 h; scaled: DMSO 0, geranylgeraniol control 100 | rescue of ATP level, % at 7.49 µM | actives 0.78% (n = 330,000) | AID 602340;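 active = mean ATP rescue above about 67%, or every replicate alone reaching that limit, limit read from the data, passing the limit was not always enough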;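 also: myotubes were challenged with 10 µM simvastatin during compound exposure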
# Wnt act: Wnt/beta-catenin pathway activation. activation, % at 9.35 µM. Wnt/beta-catenin reporter cell assay, activator, plate reader. AID 743398. actives 1.2% (n = 300,000); in the data active = activation above about 30%, passing the limit was not always enough;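 also: 0% = neutral control wells and 100% = positive control wells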
# An asterisk follows results filed as active; ? = inconclusive; . = no result shown.
SMILES,esBAF inh,MITF act,GAA850 FXN act,Statin myotox sup,Wnt act
C[C@H]1CN([C@@H](C)CO)C(=O)Cc2cc(NC(=O)Nc3ccc(F)cc3)ccc2O[C@@H]1CN(C)Cc1ccc2c(c1)OCO2,1,.,.,-9,.
O=C(c1cc(-c2ccc3c(c2)OCO3)on1)N1CCCCC1,-66,11,-2,-1,29
COc1ccc([C@H]2CC(=O)C=C(c3ccc(F)nc3)C2)cc1OC,-3,-3,0,90*,9
Cc1c(C(=O)Nc2cnccn2)oc2ccccc12,61*,7,-1,-89,5
Cc1nn(-c2ccccc2)c(C)c1C(=O)NCCc1ccc(Cl)cc1,.,-9,2,.,-1
Cc1sc2c(c1C)C(=O)/C(=C\Nc1ccncc1)S(=O)(=O)N2C,.,.,-1,.,44*
C[C@@H]1CN([C@H](C)CO)C(=O)CCCn2cc(nn2)CO[C@H]1CN(C)Cc1ccc2c(c1)OCCN2C,-3,.,.,-3,.
Cc1cc(C)nc(N/N=C/c2ccccc2OCc2ccc(Cl)cc2)n1,.,24,-1,.,35*
CCC(=O)Nc1ccc2c(c1)C(=O)N(C)C[C@@H](OC)[C@@H](C)CN(CC1CCOCC1)[C@@H](C)CO2,-1,.,.,-5,.
N/C(=N\OC(=O)Cc1cccc2ccccc12)c1ccccn1,.,79,2,.,42*
O=C(Oc1ccc2ccc(O)cc2c1)c1ccccc1Cl,63*,.,2,19,11
CCCNC(=O)C[C@@H]1CC[C@@H]2[C@@H](COc3ccc(NC(=O)c4cccc(F)c4)cc3C(=O)N2C)O1,8,.,.,11,.
Cc1cc(C(=O)CSc2n[nH]c(N)n2)c(C)n1-c1cc(F)ccc1F,51*,36,3,-5,14
Cc1cc(O)c(C(=O)/C=C/c2ccc(C(C)C)cc2)c(=O)o1,24,9,6,8,39*
C[C@H](CO)N1C[C@H](C)[C@@H](CN(C)CC2CCCCC2)Oc2ccc(NS(C)(=O)=O)cc2CC1=O,5,.,.,-4,.
O=C(C[C@@H]1C[C@@H]2c3cc(NC(=O)c4cccnc4)ccc3O[C@@H]2[C@H](CO)O1)NCc1ccncc1,-1,.,.,1,.
Cc1nc(Nc2ccccc2C(F)(F)F)sc1C(=O)N(C)C,49*,55,3,-4,16
CC=Cc1ccc2n(c1=O)C[C@@H]1[C@@H](CO)[C@H](C(=O)N3CCc4ccccc4C3)N(C(=O)C3CC3)[C@H]21 (mixture of isomers),-9,.,.,-4,.
O=C(Nc1ccccc1)c1ccc(-c2ccccc2C(F)(F)F)o1,52*,79,5,5,29
CC(Cc1ccco1)NC(=O)c1ccc(C(F)(F)F)cc1 (configuration not stated),16,128*,5,0,18
CCCN(C)C[C@H]1OCCCC[C@H](C)Oc2ccc(NC(=O)c3ccccc3)cc2C(=O)N([C@@H](C)CO)C[C@H]1C,2,.,.,8,.
CN1C(=O)c2cccc3c(S(=O)(=O)NCc4ccco4)ccc1c23,-18,-14,2,110*,.
Cc1ccc(C(=O)NNC(=O)C2CCN(Cc3ccccc3)CC2)cc1,.,-7,0,.,.
Cc1onc(-c2ccccc2)c1C(=O)Nc1nc(-c2cc(F)ccc2F)cs1,30,?,2,-114,-2
COc1cccc2cc(-c3csc(CCn4nc(C)cc4C)n3)c(=O)oc12,23,.,0,89*,0
SMILES,esBAF inh,MITF act,GAA850 FXN act,Statin myotox sup,Wnt act
NS(=O)(=O)c1ccc2nc(NC(=O)Nc3ccccc3F)sc2c1,12,68,6,29,43*
O=C(CCSc1ccc(Cl)cc1)NC1CCCCC1,.,3,5,.,.
O=C(c1ccc(NS(=O)(=O)c2cccc3cccnc23)cc1)N1CCCCC1,.,12,0,.,-1
CCCN1[C@@H]2c3ccc(-c4ccc(F)cc4)c(=O)n3C[C@H]1[C@H](CO)[C@H]2C(=O)NCC1CC1,1,.,.,12,.
Cc1ccc(S(=O)(=O)NCCN=C(CN2CCOCC2)NS(=O)(=O)c2ccc(C)cc2)cc1,.,.,0,.,.
Cc1nc(C)c(-c2csc(Nc3ccc(F)cc3)n2)s1,.,36,6,.,34*
CCCC#Cc1cnc2c(c1)C(=O)N([C@@H](C)CO)C[C@@H](C)[C@@H](CN(C)C(=O)CN1CCOCC1)O2,0,.,.,-2,.
O=C(Nc1ccc(Cl)cc1C(=O)Nc1ccncc1)c1ccco1,2,-10,3,91*,-1
